# Measured values: PubChem BioAssay AID485364 (National Center for Advancing Translational Sciences (NCATS), 2010)
# About 11,000 (3.1%) of roughly 360,000 compounds were called active. Not shown: some 4% with an inconclusive outcome. For the sample, actives were picked, then their nearest neighbours and some compounds at random. Values without a mark were called inactive. The call rests on the fitted dose curve; in most records, active means well fitted inhibition curve with a large enough effect; inconclusive means small, poorly fitted or top-dose-only effect; inactive means no such curve, though single readings can be large or run the other way.
# Molecular target: Schistosoma mansoni thioredoxin glutathione reductase (TGR) (UniProt Q962Y6)
# Experiment: qHTS Assay for the Inhibitors of Schistosoma Mansoni Peroxiredoxins; further: nearly all actives have a fitted effect of over 60% in size
# Conditions: purified TGR, DTNB reduction, TNB absorbance 405 nm; series mostly up to 114 µM; activity change, negative = inhibition: at the top concentration
# Source text: Schistosomiasis is a major neglected tropical disease that currently affects over 200 million. It is caused by different species of flatworms, such as Schistosoma mansoni. Over the last century, drugs to treat the disease have evolved from potassium antimonyl tartrate, artemisinin, oxamniquine, to praziquantel, with praziquantel remaining the universally-used single drug of choice over the past three decades. However, transmission rates have changed little with praziquantel, and there is evidence for the development of drug resistant parasites. Because there is currently no suitable alternative therapy available, there is an urgent need to identify new targets and drugs for schistosomiasis treatment. Thioredoxin glutathione reductase (TGR), one uniquely positioned S. mansoni enzyme, has been identified as a major component of the worms' distinct and compressed antioxidant "firewall". TGR is a multifunctional enzyme that catalyzes the interconversion between reduced and oxidized forms of both glutathione (GSH) and thioredoxins, thus making it an attractive new antiparasitic target. Recently, a quantitative high-throughput screen of the NIH Molecular Libraries Small Molecule Repository (MLSMR, ~71K at the time of the screen in 2007) was performed using an assay that targeted both TGR and peroxiredoxin2 (Prx2, an H2O2-reducing enzymatic component of the S. mansoni redox "firewall") by following the decrease of NADPH fluorescence. […] Additional mechanistic link between exogenous NO donation and parasitic injury for the oxadiazole-2-oxide class of compounds was also expanded and better defined. Although the screen addressed both TGR and Prx2, the assay required post-screen target deconvolution for further characterization of the actives. In addition, the fluorescence assay was also subject to fluorescence interference from compound library members. We have developed a 1536-well-based kinetic HTS assay to address TGR alone. The assay followed the reduction of 5, 5'-dithiobis (2-nitrobenzoic acid) (DTNB) (Ellman's reagent) by NADPH and measured the increase in absorbance at 412 nm of the reaction product, TNB. […] This assay format can be used to screen the current MLSMR collection (with >300K compounds available) to find novel TGR inhibitors. Furoxan is a good choice to serve as a positive control in the primary HTS assay.
# Three microliters of reagents (100 uM NADPH and 20 nM TGR or 100 uM NADPH as no-enzyme control) were dispensed into 1,536-well black clear-bottomed plates. Compounds (23 nL) were transferred via Kalypsys pin tool equipped with 1536-pin array (10 nL slotted pins, V&P Scientific, San Diego, CA). The plates were then be incubated for 15 min at room temperature, and 1 uL aliquot of 500 uM NADPH were added, immediately followed by a 1 uL aliquot of 15 mM DTNB to start the reaction. The plate was transferred to a ViewLux high-throughput CCD imager (Perkin-Elmer, Wellesley, MA) where kinetic measurements of the TNB absorbance were acquired using a 405 excitation filter. Throughout the screen, reagent bottles and all liquid lines were made light-tight to minimize reagent degradation. All screening operations were performed on a fully integrated robotic system (Kalypsys, San Diego, CA) containing one RX-130 and two RX-90 anthropomorphic robotic arms (Staubli, Duncan, SC). Library plates were screened starting from the lowest and proceeding to the highest concentration, and a "double-dipping" step of the highest concentration was required to access higher concentrations of compounds. Vehicle-only plates, with DMSO being pin-transferred to the entire column 5-48 compound area, were inserted uniformly at the beginning and the end of each library in order to monitor for and record any shifts in the background, which can be affected by reagent dispensers or loss in enzyme activity overtime. […]
# On the % scale 0 is the no-effect control and ±100 the full control effect; potency means the concentration at half of the fitted maximal effect.
SMILES,Potency,"activity change, negative = inhibition [%]"
O=S(=O)(c1ccc(Cl)cc1)c1nc(-c2ccco2)oc1N1CCCCC1,14.1 µM (active),
Cn1c(SCC(=O)N2CCCC2)nnc1-c1cccs1,,-6
COc1ccc(CCNC(=O)C(=O)NCc2ccccc2C)cc1OC,,-2.9
Cc1c(Cl)cccc1NC(=O)Cn1cc(C(=O)c2cccs2)c2ccccc21,,1.68
Cc1cccc(NC(=O)c2cc3c(C)nn(-c4ccccc4)c3s2)c1,,2.56
CCOC(=O)c1cc2c(=O)n3ccccc3nc2n(CC2CCCO2)c1=NC(=O)c1ccccc1F (centres undefined),,-6.92
O=C(CSc1nnc(-c2ccco2)o1)NCC(=O)c1ccccc1,44.7 µM (active),
Cn1c(=O)c2c(SCC(=O)N3CCc4ccccc43)nc(-c3ccc(Cl)cc3)nc2n(C)c1=O,,0.229
Cc1ccc2nc(N3CCN(c4cccc(Cl)c4)CC3)c3nnnn3c2c1,,0.987
COc1cccc(N2CC(NC(=O)/C=C\c3ccccc3)CC2=O)c1 (centres undefined),,3.58
CCc1ccc(S(=O)(=O)Nc2cc3c(cc2N2CCCCC2)n(C)c(=O)c(=O)n3C)cc1,50.1 µM (active),
Cc1cccc(-n2ncc(C(=O)N3CCc4ccccc4C3)c2C2CCN(C(=O)OC(C)(C)C)CC2)c1,,-1.72
COc1ccc(CNC(=O)CSc2nc3ccccc3nc2Cc2ccccc2)cc1,,8.87
C=CCn1c(SCC(=O)/C(C#N)=C(\C)N)nc2sc(C)c(C)c2c1=O,,2.71
COc1ccccc1N1CCN(c2ccc(=O)n(CC(=O)NCc3ccc(OC(C)C)cc3)n2)CC1,,-0.678
Cc1ccc(OCCSc2nc(-c3cccs3)nc3cc(=O)[nH]n23)cc1Cl,,1.7
CCOCCc1nn2c(=O)cc(COC(=O)CNC(=O)c3ccc(C(C)(C)C)cc3)nc2s1,,-14.4
CCCCC(O)(CCCC)C(=O)NN(C(=O)CCl)c1ccccc1,8.91 µM (active),
CCOc1ccccc1NS(=O)(=O)c1c[nH]c(C(=O)OC)c1,,0.0214
Cc1ccc(-c2nn(CCC(=O)Nc3ccc(OC(F)(F)F)cc3)c(=O)c3ccccc23)cc1,,3.82
C/C(=N\NC(=O)c1cc(-c2ccc(O)cc2)nc2ccccc12)c1cccnc1,,3.85
COc1ccc(Br)cc1C1CC(=O)Nc2c1c(C)nn2-c1nc(C)cc(C)n1 (centres undefined),,-0.653
NS(=O)(=O)c1ccc(-c2ccc(/C=C3\SC(=O)NC3=O)o2)cc1,,-18.6
O=C(c1ccco1)N1CCN(CCOc2ccccc2)CC1,,8.74
COc1ccc(-c2onc3ccc(C(C)=O)cc23)cc1,,-31.4

SMILES,Potency,"activity change, negative = inhibition [%]"
C=CC1C(OC2OC(CO)C(O)C(O)C2O)OC=C(C(=O)OC)C1CC1CC(=O)CC(CC(=O)CCc2ccc(O)cc2)O1 (centres undefined),,0.84
O=C1CN(C(=O)COC(=O)C2CC(=O)N(Cc3ccco3)C2)c2ccccc2N1 (centres undefined),39.8 µM (active),
CCc1ccc(NC(=O)CN2C(=O)CCSc3ccc(S(=O)(=O)N4CCCC4)cc32)cc1,,-1.49
COc1ccc2oc(-c3cccc(NC(=O)CSc4ccc(Cl)cc4)c3)nc2c1,,3.2
COc1ccc(-c2noc(CCC(=O)N(C)c3ccccc3C)n2)cc1,,-1.06
CCCCN(CC)C(=O)c1c[nH]c2ccc(S(=O)(=O)Nc3cccc(OC)c3)cc2c1=O,,3.28
COc1ccccc1NC(=O)Cn1cnc2ccc(S(=O)(=O)N3CCC(C)CC3)cc2c1=O,,-3.41
Cc1c(-c2ccccc2)cn2c1-c1ccc(C)n1CC2,35.5 µM (active),
O=C(CNC(=O)Cc1ccccc1)N=Nc1c(O)[nH]c2ccc(Br)cc12,,-22.3
CCOc1ccc(CNC(=O)c2cc(=O)[nH]c3ccc(S(=O)(=O)N4CCCCC4)cc23)cc1,,8.92
CCOC(=O)/C=C/C(=O)OCC(=O)NC(c1ccccc1)c1ccccc1,15.8 µM (active),
Cc1cc(C(=O)CCl)c(C)n1CC1COc2ccccc2O1 (centres undefined),10 µM (active),
Cc1ccc(-c2nc(CS(=O)CC(=O)NC3CCCC3)c(C)o2)cc1 (centres undefined),22.4 µM (active),
CCC(=NCCCO)c1c(O)n(-c2ccc(OC)cc2)c(=O)[nH]c1=O,,-4.2
O=S(=O)(O)Oc1c[nH]c2ccccc12,20 µM (active),
O=C(Cn1cc(SCc2cccc(Cl)c2)c2ccccc21)N1CCCCC1,,8.64
COc1ccc(-c2nc(CS(=O)CC(=O)NCc3cccnc3)c(C)o2)cc1OC (centres undefined),,-36
CCOc1ccc(CNC(=O)CCc2c(C)nn(-c3ccc(N4CCCCC4)nn3)c2C)cc1,,-3.22
Cc1ccc(C)c(N2CCN(CCCNC(=O)Nc3ccc(Cl)cc3)CC2)c1,,-1.01
CN1C(=O)/C(=C\c2cc(Br)cs2)c2ccccc21,,-1.32
O=C1c2ccccc2C(=O)N1CCOc1ccc(F)cc1,,0
COc1ccc(C(=O)C2CN(C)CC2C(=O)c2ccc(OC)cc2)cc1 (centres undefined),,-1.68
COc1ccc(C2C(=O)N(C3CCCCCC3)CC(=O)N2CCc2ccc(Cl)cc2)cc1OC (centres undefined),,8.56
C=CS(=O)c1sc(Cl)c(N2CCOCC2)c1[N+](=O)[O-] (centres undefined),0.199 µM (active),
